Assay results: PubChem BioAssay (EPA / NIEHS)
Inconclusive results are not listed. Calls of active or inactive are those of the source. The calls were made as follows: active = hit-call score of the fitted dose curve at least 0.9, where 1 is the maximum; inconclusive = response in the unintended direction; inactive = score below 0.9.

tested on: Sodium/Iodide Symporter (NIS), SLC5A5 (gene 6528); test: CPHEA_Stoker_NIS_Inhibition_RAIU: CPHEA's Radioactive Iodide Uptake (RAIU) Assay for Sodium/Iodide Symporter (NIS) Inhibition, Stoker and Laws Labs (AID 2283841)
Description: CPHEA_Stoker_NIS is a cell-based, single-readout assay that uses hNIS-HEK293T-EPA, a novel human kidney cell line expressing human NIS, with measurements taken at 2 hours after chemical dosing in a 96-well plate. This radioactive iodide uptake (RAIU) assay is used to identify inhibitors of NIS-mediated iodide uptake. A parallel cytoxicity assay (Cell Titer Glo, Promega) was also run in the same cell line.CPHEA_Stoker_NIS_Inhibition_RAIU is one of 2 assay components measured from the CPHEA_Stoker_NIS assay. It is designed to make measurements of radioactive substrate uptake to understand transporter function, as detected with 125-i signals by MicroBeta radioactivity plate reader technology.Data from the assay component CPHEA_Stoker_NIS_Inhibition_RAIU was analyzed at the endpoint, CPHEA_Stoker_NIS_Inhibition_RAIU, in the positive analysis fitting direction relative to DMSO as the negative control and baseline of activity. Measures of radioactive substrate uptake for loss-of-signal activity can be used to understand the effects on transporter function at the pathway level as they relate to the sodium-iodide symporter, gene SLC5A5. To generalize the intended target to other relatable targets, this assay endpoint is annotated to the transporter intended target family, where the subfamily is sodium-iodide symporter (NIS).
hNIS-HEK293T-EPA cells were seeded with a MultiFlo FX dispenser (BioTek, Winooski, VT) into ScintiPlate-96 microplates (Perkin Elmer, Waltham, MA) at a density of 4.0x10^4 cells per well in 200uL growth media and incubated for 40 hours before experimentation. On day of the assay, carrier-free 125I (Perkin-Elmer, Waltham, MA; specific activity: 17.4Ci/mg) was diluted with Hanks' balanced salt solution (Sigma, St. Louis, MO) supplemented with 10mM HEPES (uptake buffer; pH 7.4) at 5uCi/mL (288pg 125I/mL uptake buffer; 2.30nM). The assay was initiated by washing cells twice with 200uL uptake buffer using a 96-well Tecan HydroSpeed plate washer (Tecan, Mannedorf, Switzerland). Uptake buffer (59.7uL) was then added back to each well. Chemical samples (350nL at 200X) were administered using the HDR tool as previously described to achieve a 1X chemical/0.5% final DMSO concentration with subsequent addition of 10uL of 125I dilution (final [125I]: 329pM; 2.88pg/well) for a final reaction volume of 70uL/well. Cells were incubated at room temperature for 2 hours and then washed twice with 200uL ice cold uptake buffer. All uptake buffer was aspirated from wells, plates were sealed, and read on a MicroBeta2 plate reader (Perkin Elmer, Waltham, MA) using a detection protocol to measure CPM corresponding to intracellular 125I concentration. Each chemical concentration (0.001, 0.01, 0.1, 1.0, 10, and 100uM) was assayed in triplicate with three independent biological replicate plates (3 sequential cell passages). Additionally, a concentration response of NaClO4 (0.001, 0.01, 0.1, 1.0, 10, and 100uM) served as a positive control inhibition curve on each RAIU assay plate. DMSO control wells were assayed on each plate as a measure of maximum iodide uptake for normalization and determination of intra- and inter-assay variation. (Toxicol In Vitro, 2017, 40:66-78).

| Compound | outcome | AC50 |
| --- | --- | --- |
| Cc1ccc(OP(=O)(Oc2ccc(C)cc2)Oc2ccc(C)cc2)cc1 (tested in a mixture with another compound) | inactive |  |
| CCCCCCCCCCCCCCCC[N+](C)(C)C |  | 10.2 µM (active) |
| O=C(CCl)c1ccccc1 | inactive |  |
| O=C1Nc2ccc(Cl)cc2C(c2ccccc2)=NC1O (stereo not given) | inactive |  |
| O=[N+]([O-])O | inactive |  |
| CC(Cc1ccc(C(C)(C)C)cc1)CN1C[C@@H](C)O[C@@H](C)C1 (stereo not given in full) | inactive |  |
| CC(C)(c1cc(Cl)c(O)c(Cl)c1)c1cc(Cl)c(O)c(Cl)c1 |  | 9.92 µM (active) |
| O=CNC(N1CCN(C(NC=O)C(Cl)(Cl)Cl)CC1)C(Cl)(Cl)Cl (stereo not given) | inactive |  |
| O=P(O)(Oc1ccccc1)Oc1ccccc1 | inactive |  |
| CC(=O)c1cc2c(cc1C)C(C)(C)C(C)CC2(C)C (stereo not given) | inactive |  |
